# According to the supplement of paper PMC8253809:
# Legend:
# Assay in all cases: growth inhibition (% activity, log2 RLU normalised to DMSO / staurosporine); higher = more growth inhibition
# Settings in all cases: 33 µM
# DIPGX29 = test system: DIPGX29 (H3.3 K27M diffuse intrinsic pontine glioma line)
# In short: (§1)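 In triplicate, pHGG cell lines and H9-derived neural stem cells were treated for 7 days at 37 °C, 5% CO2 with approved drugs at a single final concentration of about 33 μM, added by pin tool. CellTiter-Glo luminescence, after log2 transformation, was normalised on each plate to % activity between solvent and positive control wells. Growth inhibition is reported as the median across replicates.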
# DIPGX37 = test system: DIPGX37 (H3.3 K27M diffuse intrinsic pontine glioma line)
# In short: as §1
# DIPGX7 = test system: DIPGX7 (H3.3 K27M diffuse intrinsic pontine glioma line)
# In short: as §1
# DIPGX9 = test system: DIPGX9 (diffuse intrinsic pontine glioma line)
# In short: as §1
# HGGX39 = test system: HGGX39 (paediatric high-grade glioma line)
# In short: as §1
# HGGX6 = test system: HGGX6 (H3.3 G34R paediatric high-grade glioma line)
# In short: as §1
# HNSC = test system: HNSC
# In short: as §1
# SUDIPGIV = test system: SUDIPGIV (diffuse intrinsic pontine glioma line)
# In short: as §1
# SUDIPGVI = test system: SUDIPGVI (diffuse intrinsic pontine glioma line)
# In short: as §1
# SUDIPGXIII = test system: SUDIPGXIII (diffuse intrinsic pontine glioma line)
# In short: as §1
Structure (SMILES),growth inhibition (DIPGX29),growth inhibition (DIPGX37),growth inhibition (DIPGX7),growth inhibition (DIPGX9),growth inhibition (HGGX39),growth inhibition (HGGX6),growth inhibition (HNSC),growth inhibition (SUDIPGIV),growth inhibition (SUDIPGVI),growth inhibition (SUDIPGXIII)
COc1ccccc1OCC(O)CO (stereo not given),-3.06%,-1.42%,-2.23%,-0.66%,-1.85%,-0.626%,-6.5%,-1.52%,-1.52%,1.23%
Cc1ncc(C[n+]2csc(CCO)c2C)c(N)n1,0.631%,-0.256%,-1.44%,0.746%,1.92%,1.62%,-1.01%,-0.371%,0.498%,0.53%
Cc1cc2c(cc1S(N)(=O)=O)S(=O)(=O)CCC2,0.849%,2.86%,-0.717%,1.06%,0.974%,0.857%,-0.336%,-0.262%,2.41%,1.65%
C[C@]12CCC3=C4CCC(=O)C=C4CC[C@H]3[C@@H]1CC[C@@]2(O)CC#N,1.43%,-1.59%,-0.302%,0.24%,0.279%,-1.72%,0.249%,-0.958%,1.03%,0.668%
CC(C)(Sc1cc(C(C)(C)C)c(O)c(C(C)(C)C)c1)Sc1cc(C(C)(C)C)c(O)c(C(C)(C)C)c1,-2%,-0.535%,-0.766%,-0.47%,-0.682%,-1.24%,1.54%,-1.38%,-2.9%,1.85%
CC(=O)NC[C@H]1CN(c2ccc(N3CCOCC3)c(F)c2)C(=O)O1,0.341%,-2.02%,0.521%,1.07%,3.34%,1.89%,6.16%,4.69%,1.21%,1.55%
O=C(C[S+]([O-])Cc1ccco1)NC/C=C\COc1cc(CN2CCCCC2)ccn1 (stereo not given),-1.37%,-2.72%,0.0817%,-0.604%,-0.28%,0.0479%,-2.82%,-2.24%,-1.66%,-2.4%
CCOC(=O)O[C@]1(C(=O)OCCl)CC[C@H]2[C@@H]3CCC4=CC(=O)C=C[C@]4(C)[C@H]3[C@@H](O)C[C@@]21C,1.63%,4.19%,2.28%,3.44%,2.53%,2.56%,1.32%,-2.17%,3.04%,-2.19%
Oc1cc(O)c(Cl)cn1,-1.47%,-1.68%,-1.58%,-0.302%,-2.27%,0.219%,-3.27%,-2.24%,-1.42%,0.7%
CN(C)CCC(c1ccccc1)c1ccccn1 (stereo not given),1.43%,4.57%,2.52%,0.794%,3.82%,3.28%,1.8%,1.78%,2.2%,0.511%
CCOC(=O)[C@H](CCc1ccccc1)N[C@H]1CCCN2CCC[C@@H](C(=O)O)N2C1=O,2.06%,3.84%,3.15%,2.7%,2.78%,1.01%,9.63%,0.443%,4.92%,-0.861%
Oc1ncnc2[nH]ncc12,-2.33%,-1.9%,-0.64%,-2.61%,-3.77%,-3.6%,-5.63%,-3.97%,-6.47%,0.643%
CC[C@@H]1/C=C(\C)C[C@H](C)C[C@H](OC)[C@H]2O[C@@](O)(C(=O)C(=O)N3CCCC[C@H]3C(=O)O[C@H](/C(C)=C/[C@@H]3CC[C@H](Cl)[C@H](OC)C3)[C@H](C)[C@@H](O)CC1=O)[C@H](C)C[C@@H]2OC,1.37%,4.05%,3.83%,5.36%,7.81%,2.73%,8.07%,5.69%,5.28%,5.19%
CC[C@H]1OC(=O)[C@H](C)[C@@H](O[C@H]2C[C@@](C)(OC)[C@@H](O)[C@H](C)O2)[C@H](C)[C@@H](O[C@@H]2O[C@H](C)C[C@H](N(C)C)[C@H]2O)[C@](C)(OC)C[C@@H](C)C(=O)[C@H](C)[C@@H](O)[C@]1(C)O,-1.86%,0.02%,-2.66%,-0.349%,1.64%,0.562%,-3.32%,-2.12%,-0.602%,-13%
CCOc1ccc2nc3cc(N)ccc3c(N)c2c1,-0.121%,2.61%,2.68%,3.22%,-1.26%,1.77%,2.09%,1.88%,-0.000958%,1.33%
CCN(CC)CCOC(=O)c1ccc(N)cc1,1.14%,-1.44%,2.21%,1.17%,3.11%,0.874%,2.07%,1.58%,1.31%,0.856%
c1ccc2c(CC3=NCCN3)cccc2c1,0.509%,1.82%,1.78%,1.2%,4.23%,-1.48%,10%,1.67%,3.03%,1.34%
CC1CCc2c(N3CCC(O)CC3)c(F)cc3c(=O)c(C(=O)O)cn1c23 (stereo not given),1.83%,2.99%,1.32%,2.53%,3.35%,2.89%,4.09%,0.692%,3.03%,-1.17%
CCCc1cc(=O)[nH]c(=S)[nH]1,-0.542%,1.03%,-0.794%,1.7%,-0.649%,-0.265%,-0.282%,-1.58%,0.156%,1.61%
COC(=O)C1=C(C)NC(C)=C(C(=O)OCCN(C)Cc2ccccc2)C1c1cccc([N+](=O)[O-])c1 (stereo not given),1.83%,4.39%,2.64%,2.12%,6.81%,0.277%,13%,3.58%,-1.74%,2.92%
Nc1ncn([C@H]2C[C@H](O)[C@@H](CO)O2)c(=O)n1,2.35%,0.227%,3.51%,4.93%,4.99%,3.19%,27.6%,5.46%,2.19%,1.68%
OCCN(CCO)c1nc(N2CCCCC2)c2nc(N(CCO)CCO)nc(N3CCCCC3)c2n1,-2.31%,-0.429%,-1.26%,-0.332%,2.38%,1.04%,-0.178%,-1.52%,-2.93%,1.36%

Structure (SMILES),growth inhibition (DIPGX29),growth inhibition (DIPGX37),growth inhibition (DIPGX7),growth inhibition (DIPGX9),growth inhibition (HGGX39),growth inhibition (HGGX6),growth inhibition (HNSC),growth inhibition (SUDIPGIV),growth inhibition (SUDIPGVI),growth inhibition (SUDIPGXIII)
CN(C)CCCN1c2ccccc2Sc2ccc(C(F)(F)F)cc21,1.07%,1.48%,0.326%,0.717%,3.34%,0.498%,-0.762%,2.79%,0.329%,-5.35%
NS(=O)(=O)c1cc2c(cc1Cl)NC(C(Cl)Cl)NS2(=O)=O (stereo not given),1.16%,4.01%,3.24%,5.41%,4.4%,5.05%,-0.78%,-3.21%,2.47%,0.0927%
NCCS(=O)(=O)O,0.304%,1.36%,0.217%,0.788%,0.579%,1.43%,-2.23%,-0.945%,0.882%,-0.421%
CC(=O)/N=c1/sc(S(N)(=O)=O)nn1C,1.46%,2.45%,2.3%,1.1%,4.29%,1.67%,5.67%,0.751%,1.6%,-14.4%
O=C(O)CCCC[C@@H]1SC[C@@H]2NC(=O)N[C@@H]21,0.444%,0.747%,0.534%,1.28%,2.04%,2.52%,-1.69%,1.07%,1.25%,0.684%
NC12CC3CC(CC(C3)C1)C2,0.311%,-1.43%,0.524%,0.931%,2.31%,1.23%,-2.35%,0.117%,0.782%,-2.09%
COc1cc(NS(=O)(=O)c2ccc(N)cc2)nc(OC)n1,1.59%,1.08%,2.92%,1.55%,1.71%,2.67%,1.56%,0.337%,2.95%,-1.53%
CCOC(=O)C1=C[C@@H](OC(CC)CC)[C@H](NC(C)=O)[C@@H](N)C1,-0.948%,0.933%,-0.6%,-0.724%,-0.188%,0.263%,0.516%,1.15%,0.0268%,-0.397%
O=c1cc[nH]c(=O)[nH]1,0.309%,2.71%,0.41%,1.11%,0.158%,0.91%,-1.21%,0.441%,1.23%,-16.8%
Cc1ccc(C(=O)c2cc(O)c(O)c([N+](=O)[O-])c2)cc1,-4.7%,-1.02%,-1.81%,-2.4%,-1.44%,-3.36%,0.397%,-4.56%,-2.71%,1.37%
COc1cc2c(cc1Cc1cccc(Cl)c1F)c(=O)c(C(=O)O)cn2[C@H](CO)C(C)C,1.03%,1.4%,3.52%,3.93%,4.45%,0.0329%,19.8%,9.68%,1.61%,5.02%
CCN(CC)CCOCCOC(=O)C(CC)(CC)c1ccccc1,7.78%,4.64%,14.3%,2.65%,9.22%,10.7%,6.61%,2.41%,4.8%,-0.0734%
COC(=O)C1=C(C)NC(C)=C(C(=O)OCC(C)C)C1c1ccccc1[N+](=O)[O-] (stereo not given),1.94%,1.14%,0.789%,2.65%,5%,3.46%,5.72%,0.591%,3.16%,2.06%
COc1ccc2cc([C@H](C)C(=O)O)ccc2c1,-0.22%,-1.1%,-0.43%,0.193%,-0.312%,0.298%,0.9%,-2.72%,0.358%,0.579%
CCN(CC)C(=O)C1(c2ccccc2)CC1CN (stereo not given),0.721%,0.301%,0.852%,0.846%,0.86%,2.42%,1.54%,1.15%,2.57%,0.599%
Nc1nc(NC2CC2)c2ncn([C@H]3C=C[C@@H](CO)C3)c2n1,1.7%,3.27%,1.17%,1.56%,3.46%,3.46%,0.755%,2.42%,3.29%,0.173%
C[C@@H](c1ncncc1F)[C@](O)(Cn1cncn1)c1ccc(F)cc1F,0.619%,-0.0255%,0.392%,0.104%,0.756%,-0.00667%,1.22%,-1.27%,-1.71%,-0.404%
CCOC(=O)c1ccc(N)cc1,-1.1%,0.286%,-0.777%,-2.99%,-1.05%,-1.96%,-1.55%,-0.0558%,-0.0967%,0.467%
COc1c(C)c2c(c(O)c1C/C=C(\C)CCC(=O)OCCN1CCOCC1)C(=O)OC2,17.5%,14.5%,10.6%,15.1%,17.2%,15.1%,65.5%,8.44%,8.42%,7.66%
CCc1oc2ccccc2c1C(=O)c1cc(Br)c(O)c(Br)c1,-0.0876%,0.798%,-0.0754%,-1.64%,-0.416%,0.0697%,-1.55%,-0.229%,0.671%,2.79%
CNC(=O)c1cc(Oc2ccc(NC(=O)Nc3ccc(Cl)c(C(F)(F)F)c3)c(F)c2)ccn1,4.67%,2.29%,3.66%,2.56%,5.15%,5.99%,39.1%,1.19%,4.32%,59.3%
